# Assay outcomes from PubChem.
# Most compounds without a hit are left out; they make up all but 22% or so of the library.
# Shiga toxin inh = A qHTS for Small Molecule Inhibitors of Shiga Toxin; AID 2315, 2010; inhibition, % at 38.7 µM; 290,000 compounds, 9.2% hits; Vero cells, Shiga toxin protein synthesis inhibition reporter; in the data active = inhibition mostly above about 28%, no sharp cut-off; inactive = mostly below about 43%; also: 0% is about no effect
# Pf growth 96h = Primary qHTS for delayed death inhibitors of the malarial parasite plastid, 96 hour incubation | Potency, µM (top dose mostly 28.7 µM), without a hit: at the highest dose activity change, negative = inhibition, hits mostly inhibitors | AID 504834, 2011 | P. falciparum luciferase reporter growth, 96 h | 320,000 compounds, 6.9% hits; also: potency is read from the fitted curve at half-maximal effect; % is scaled to controls: 0 for no effect and ±100 for the full control effect
#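 Delayed-death screen, second-generation endpoint: infected erythrocytes, 2% hematocrit, 0.05% parasitemia final; 96 hours at 37 C, 5% CO2; luciferase detection reagent; luminescence decrease equals reduced growth.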
# Cycloheximide cs = Cycloheximide Counterscreen for Small Molecule Inhibitors of Shiga Toxin; cell reporter, cycloheximide protein synthesis inhibition counterscreen; max response, %; 300,000 compounds, 12% hits; in the data active = max response mostly above about 13%, no sharp cut-off; inactive = mostly below about 14%; also: read at 38.3 µM for the half of the compounds with a filed dose; 0% is about no effect
# Pf growth 48h = Primary qHTS for delayed death inhibitors of the malarial parasite plastid, 48 hour incubation; Potency, µM (top dose mostly 28.7 µM), without a hit: top-dose activity change, negative = inhibition, actives largely listed as inhibitors; 310,000 compounds, 5.9% hits; P. falciparum luciferase growth in erythrocytes, 48 h; also: potency is read from the fitted curve at half-maximal effect; % is scaled to controls: 0 for no effect and ±100 for the full control effect
#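 Parasite viability was followed by luminescence of a genomically integrated firefly luciferase. Cultures held 0.1% parasitemia at 2% hematocrit (final), incubated under 5% CO2 at 37 C.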
# LmPK inh = qHTS Assay for Inhibitors of Leishmania Mexicana Pyruvate Kinase (LmPK); purified LmPK, Kinase-Glo ATP luminescence, 1 h; Q27686; AID 1721, 2009; 290,000 compounds, 0.37% hits; Potency, µM (titrated, usually from 57.5 µM), for inactives: top-dose activity change, negative = inhibition, usual class: inhibitors; also: potency is read from the fitted curve at half-maximal effect; % is scaled to controls: 0 for no effect and ±100 for the full control effect
# Target sequence (Q27686 whole entry, looked up): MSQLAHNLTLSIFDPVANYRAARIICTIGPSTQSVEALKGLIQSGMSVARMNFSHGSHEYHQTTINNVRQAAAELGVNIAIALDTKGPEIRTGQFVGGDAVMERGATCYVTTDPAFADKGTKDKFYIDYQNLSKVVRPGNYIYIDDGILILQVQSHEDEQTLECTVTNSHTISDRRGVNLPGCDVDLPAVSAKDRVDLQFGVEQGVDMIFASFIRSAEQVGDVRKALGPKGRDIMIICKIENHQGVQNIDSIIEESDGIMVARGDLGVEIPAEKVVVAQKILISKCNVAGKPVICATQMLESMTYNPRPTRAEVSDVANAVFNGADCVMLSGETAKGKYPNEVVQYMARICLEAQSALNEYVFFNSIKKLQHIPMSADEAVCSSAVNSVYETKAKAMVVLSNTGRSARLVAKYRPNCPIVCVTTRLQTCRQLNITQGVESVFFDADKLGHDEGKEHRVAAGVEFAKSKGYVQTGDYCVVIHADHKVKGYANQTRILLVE
#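 Pyruvate kinase activity monitored as ATP production (luciferase luminescence). Conditions: 0.1 nM enzyme, 0.5 mM PEP, 0.1 mM ADP, 1 h, RT; normalized against uninhibited and no-enzyme wells.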
# An asterisk follows results filed as active; ? = inconclusive; nt = no result given; [ ] = dose if it differs, or a comment. Unless noted, calls follow the shape of the dose curve; as a rule, active = well fitted inhibition curve with a large enough effect; inconclusive = small, poorly fitted or top-dose-only effect, or another doubt; inactive = no such curve, though single readings can be large or run the other way.
SMILES,Shiga toxin inh,Pf growth 96h,Cycloheximide cs,Pf growth 48h,LmPK inh
CCOC(=O)c1ccc(N=c2ssnc2Cl)cc1,53*,24%,23*,58%,-12%
COc1ccc(Nc2nc3[nH]c(=O)cc(O)c3s2)cc1,0,?,11,?,2%
Fc1ccc(-n2cc(-c3ccccc3)c3c(N4CCOCC4)ncnc32)cc1,-19,?,3,-25%,18%
O=C(CSc1ccccn1)N1CCN(c2ccccc2)CC1,35*,nt,35*,33%,0%
C[C@@H]1CC2C3CCC4=CC(=O)C=C[C@]4(C)[C@@]3(F)[C@@H](O)C[C@]2(C)[C@@]1(O)C(=O)COC(=O)c1cccc(S(=O)(=O)O)c1 (stereo not given in full),nt,1%,nt,-2%,nt
CC12CCC(C(=O)Nc3cccc(Cl)c3)(C(Br)C1=O)C2(C)C (stereo not given),7,15µM*,-2,?,2%
c1ccc(CN(Cc2ccccc2)c2ncnc3c2nnn3Cc2ccccc2)cc1,21,?,-2,?,3%
COc1ccc(N2CCN(c3ncnc4scc(-c5ccccc5)c34)CC2)cc1,-5,?,-6,9.3µM*,-2%
COc1ccc(-c2cnc(OC(C)(C)C)nc2OC(C)(C)C)cc1OC,-12,nt,-3,10µM*,2%
O=C(NS(=O)(=O)Oc1ccc(F)c(Cl)c1)OC[C@@H]1CCCN2CCCCC12 (stereo not given in full),-6,?,-6,-2%,5%[11.5 µM]
O=C(N/N=C/c1ccco1)c1cccc(NC(=O)c2cccc(Cl)c2)c1,81*,-20%,41*,-7%,1%
CC(=O)N1CCc2cc(S(=O)(=O)NCCC(=O)Nc3ccc4c(c3)OCCO4)ccc21,66,?,30*,57%,-23%
NC(=O)CC(NC(=O)Cc1ccc(Br)cc1)c1ccc(N2CCC(Cc3ccccc3)CC2)c([N+](=O)[O-])c1 (stereo not given),-9,3%,-3,?,8%
Cc1ccc(O)c(N=Nc2ccc(S(=O)(=O)N3CCCC3)cc2)c1,42*,?,27*,?,1%
CCCCC(=O)NC(c1ccccc1Cl)c1c(O)ccc2ccccc12 (stereo not given),-14,62%,-1,10µM*,8%
CCOc1c2ccc(C(=O)NCc3ccc(C)cc3)cc2nn1CC,-15,10%,-1,10%,0%
Cc1cnc(NC(=O)CCCSc2nc3ccccc3s2)s1,31,?,-3,0%,-1%
Cc1nnc(SCCC(=O)Nc2nc(-c3ccccc3)ns2)s1,22,?,11,8%,0%
Cc1cc(NS(=O)(=O)c2ccc(NC(=O)c3cnc4scc(C)n4c3=O)cc2)nc(C)n1,-8,105%,3,-3%,-2%
CCOC(=O)C1=NN(c2ccc(Cl)cc2)C(c2ccccc2)CC1=O (stereo not given),0,?,-2,9.3µM*,0%
N#CC1=C2C=Cc3ccccc3N2CCCC1=O,45*,4%[5.75 µM],33*,85%,-27%
Cc1ccc(S(=O)(=O)N2CCC(=O)N(CCOCc3cccc(Cl)c3)CC2)cc1,-14,?,-4,-1%,1%
CC(NS(=O)(=O)c1ccc(OCC(=O)NCc2ccccn2)cc1)c1ccccc1 (stereo not given),-7,-7%,2,-6%,-1%
N=c1cc(C2(O)CCCCC2)n2c(nc3ccccc32)s1,89*,?,48*,76%,-26%
O=C(CSc1nncs1)N1c2ccccc2Sc2ccccc21,-23,nt,-4,13µM*,2%
SMILES,Shiga toxin inh,Pf growth 96h,Cycloheximide cs,Pf growth 48h,LmPK inh
COCCNC(=O)c1cccc(OC2CCN(Cc3ccc(OC(F)F)cc3)CC2)c1,0,0%,-1,-3%,2%
COc1ccc(N2CC(C(=O)Nc3cccnc3)CC2=O)cc1 (stereo not given),-10,1%,-2,34%,-1%
CCC(C)Sc1cc(C)c(C#N)c2nc3ccccc3n12 (stereo not given),-1,2.9µM*,-3,8.3µM*,5%
COc1ccc2[nH]c(C(=O)O)c(NS(=O)(=O)c3ccc(C)cc3C)c2c1,-3,3%,-5,20%,1%
CCOC(=O)[C@@H]1[C@H]2COc3cc(OC)ccc3[C@@H]2N2C(=O)N(c3ccc(C)cc3)C(=O)[C@@]12C,-8,?,-2,?,6%
O=C1C=C(c2cccc(Br)c2)C[C@@H](c2ccc3c(c2)OCO3)C1,nt,?,nt,4.7µM*,nt
CCN(CC)c1ccc(NC(=O)COC(=O)/C=C/c2nc3ccccc3s2)cc1,66,16%,14*,19%,-2%
COC(=O)c1c(NC(=O)Cc2cccs2)sc2c1CCCC2,22,?,30*,-6%,1%
COc1ccc(CNc2ncccn2)cc1OC,10,33%,6,22%,-1%
C=C1C(=O)O[C@H]2C[C@]3(C)C([C@@H](OC(=O)/C(C)=C/C)[C@H]12)[C@](C)(O)CC[C@H]3O (stereo not given in full),34,-9%,30*,-20%,4%
Cc1ccc(NC(=O)COCC(=O)Nc2ccc(C)cc2)cc1,-2,-14%,-2,23%,-4%
NN1C(=O)NC(c2ccccc2)(c2ccccc2)C1=O,-2,-9%,-3,-14%,0%
COC(=O)c1ccccc1NS(=O)(=O)c1c(C)noc1C,-4,13%,0,118%,-4%
CC(=O)N1CCC(C(=O)Nc2ccc(S(=O)(=O)NCCc3ccccc3)cc2)CC1,-11,?,-2,57%,-1%
C=CCn1c(O)c(/C=C2\C=Nc3ccccc32)c(=O)[nH]c1=O,13,4%,2,-2%,1%
CN(C)c1ccc(N/C=C/C(=O)c2ccccc2)cc1,78*,nt,28*,-38%,5.6µM*
C#C[C@]1(O)CC[C@H]2[C@@H]3CCC4=Cc5nc6nc7ccccc7n6cc5C[C@]4(C)[C@H]3CC[C@@]21C,nt,5.2µM*,nt,3.7µM*,nt
Cc1cc(C(=O)OCC(N)=O)c(C)n1-c1ccccc1,41*,2.1µM*,33*,?,2%
Cc1ccc(NC(=O)CSc2nnc(-c3ccccc3C)o2)cc1C,25,27%,1,43%,3%
c1ccc2cc3[nH]c(CN4CCOCC4)nc3cc2c1,35*,?,17*,11%,0%
